Experimental data from ChEMBL document CHEMBL4513149, “CO-ADD screening of MMV (CH) - MMV compounds” (2021).
Results with a measured potency or affinity are listed apart.

Key:
Staphylococcus aureus = conditions: Concentration 20 uM; ASSAY_TEST Inhibition of Bacterial Growth; detection method Absorption (OD600); MEDIA CAMHB; plate type 384well; NBS; CORNING #3640; time 18 hr
Escherichia coli = conditions: Concentration 20 uM; ASSAY_TEST Inhibition of Bacterial Growth; detection method Absorption (OD600); MEDIA CAMHB; plate type 384well; NBS; CORNING #3640; time 18 hr

Structure (SMILES) | Inhibition (Staphylococcus aureus) [%] | Inhibition (Escherichia coli) [%]
Cc1cc(C2=NOC(c3cc(Cl)c(F)c(Cl)c3)(C(F)(F)F)C2)ccc1C(=O)NCc1ccc2c(c1)C(C)(C)OB2O (stereo not given) | 14.07 | 6.28
CC1(C)OB(O)c2ccc(C3=NOC(c4cc(Cl)c(F)c(Cl)c4)(C(F)(F)F)C3)cc21 (stereo not given) | 15.02 | 11.05
CO[C@@H](C(=O)N1Cc2[nH]nc(NC(=O)c3ccc(N4CCN(C)CC4)cc3)c2C1)c1ccccc1 [DANUSERTIB] | 12.13 | 1.94
Nc1c2c(nc3sc4c(c13)CCCC4)CCCC2 | 6.99 | -4.01
Cc1nn(Cc2ccccc2)c(Cl)c1C(=O)NC1CCCCCC1 | 11.91 | 1.54
CC(=O)Oc1ccccc1C(=O)Nc1ncc([N+](=O)[O-])s1 [NITAZOXANIDE] | 50.75 | -2.79
Cc1nn(C)c(C)c1NS(=O)(=O)c1c(Cl)cc(-c2ccnc(N3CCNCC3)c2)cc1Cl | 12.75 | 5.87
CNCCC(Oc1ccc(C(F)(F)F)cc1)c1ccccc1 (stereo not given) [FLUOXETINE] | 7.53 | 3
Cc1cccc(C(=O)Nc2ccnc(N(C)C3CCN(CC(C)C)CC3)c2)c1 | 17.27 | 7.9
CO[C@@H]1CN(c2ccc(C#CC3(O)CN4CCC3CC4)c(Cc3ccccc3)n2)C[C@H]1O (stereo not given in full) | -11.47 | -3.76
